From PubChem BioAssay come the findings set out here.

Calls of active or inactive are those of the source.

Experiment [1] deals with Albumin (Bos taurus) (UniProt P02769). Put plainly: compounds binding labelled BSA control protein – biochemical, small-molecule microarray, Alexa647 label, 635/667 nm fluorescence, artefact control for SMM control protein annotation, profiling panel (AID 1118).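 Further: score merges 667 nm emission intensity and signal-to-noise per printed compound spot.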 The note with it: BSA-A647 binding, fluorescence 635 nm, higher = more signal.
Experiment [2] is described as follows: probe aXIP binding to arrayed compounds – biochemical, NeuroSMM set, 635/667 nm fluorescence, primary screen (AID 1119).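 Further: probe is the protein aXip251-270 applied at 1 µg/mL to compound-printed slides; binding of probe to printed compounds measured as 667 nm fluorescence plus signal to noise.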 The note with it: small-molecule microarray, higher = more signal, called active from +8 up or from −8 down.
A short description of experiment [3]: probe aNOTCH3 binding on compound microarray – biochemical, small-molecule microarray, 635/667 nm fluorescence, primary screen (AID 1120).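 Further: probe is a biotin-tagged antibody raised against NOTCH3 rather than NOTCH3 protein; score merges spot fluorescence near 667 nm with spot signal to noise.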 As to conditions: higher = more signal.
Experiment [4] in a line: probe aNOTCH2 binding on compound microarray – biochemical, small-molecule microarray, 635/667 nm fluorescence, primary screen (AID 1121).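 Further: score merges feature fluorescence read at 667 nm with its signal to noise.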 The note with it: higher = more signal.
For experiment [5], the target named is Carbonic anhydrase 2 (Homo sapiens) (UniProt P00918). Put plainly: compounds binding carbonic anhydrase 2 – biochemical, small-molecule microarray, Alexa647-labelled CAII, profiling panel (AID 1122). As to conditions: CAII-A647 binding fluorescence, higher = more signal.
Experiment [6] is described as follows: COS7 lysate on small-molecule microarray, probe aHis, 635 nm (AID 1123).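 Further: z-score combines 667nm fluorescence intensity with signal-to-noise per printed compound spot.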 The note with it: COS7 cell lysate, fluorescence, higher = more signal.
The nature of experiment [7]: probe aLAP1 signal on lysate-treated microarray – cell lysate, small-molecule microarray, COS7 lysate, primary screen (AID 1124).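 Further: lysate comes from COS7 cells expressing LAP1 and is applied at 0.3 µg/mL; score merges spot fluorescence near 667 nm with signal-to-noise over triplicate slides.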 As to conditions: probe aLAP1, fluorescence, higher = more signal.
For experiment [8], the system named is Sam68 (KHDRBS1). Kind of experiment: compounds binding KHDRBS1 protein – biochemical, small-molecule microarray, 635 nm fluorescence, primary screen (AID 1125).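 Further: score merges 667 nm channel intensity with signal to noise over triplicate slides.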 The note with it: higher = more signal.
The test system of experiment [9] is Chordin-like protein 2 (CHRDL2). Kind of experiment: compounds binding chordin-like 2 – biochemical, small-molecule microarray, 635 nm fluorescence, primary screen (AID 1126).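 Further: printed compound slides probed with Chrdl2 protein at 4 µg/mL for 1 h at 4 C; score merges 667 nm emission intensity with signal to noise over three replicate slides.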 As to conditions: fluorescence 635 nm, higher = more signal.
Experiment [10] addresses Concanavalin-A (Canavalia ensiformis) (UniProt P02866). Kind of experiment: compounds binding concanavalin A lectin – biochemical, small-molecule microarray, Alexa647 label, 635 nm, artefact control for SMM control protein annotation, primary screen (AID 1127).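 Further: z combines 667 nm emission intensity with signal-to-noise across three replicate slides.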 The note with it: ConA-A647 binding fluorescence, higher = more signal.
Experiment [11] is described as follows: compounds binding Alexa647 anti-His antibody – biochemical, small-molecule microarray, 635 nm fluorescence, artefact control for SMM control protein annotation, primary screen (AID 1128).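 Further: score merges feature fluorescence with signal-to-noise for each printed compound spot.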 The note with it: higher = more signal.
For experiment [12], the system named is Human papillomavirus type 1a E7 protein (residues 1-88). Put plainly: HPV1a E7 small-molecule binders, primary screen, biochemical, small-molecule microarray, residues 1-88, 635 nm (AID 1129). As to conditions: small-molecule microarray binding, fluorescence 635 nm; higher = more signal.
Experiment [13] deals with Focal adhesion kinase 1 (Homo sapiens) (UniProt Q05397). Put plainly: PTK2 protein binding on printed compound slides – biochemical, small-molecule microarray, 635/667 nm fluorescence, BSA, DTT, primary screen (AID 1130).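 Further: composite of spot emission at 667 nm and signal to noise over triplicate slides.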 As to conditions: 635 nm fluorescence, higher = more signal.
Experiment [14] deals with Fibrinogen (Alexa647-labelled). Kind of experiment: Alexa647-fibrinogen binding to printed small molecules – biochemical, small-molecule microarray, 635/667 nm fluorescence, artefact control for SMM control-protein annotation, profiling panel (AID 1131).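 Further: z-score merges 667 nm fluorescence with per-spot signal-to-noise over triplicate slides.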 As to conditions: fibrinogen-A647 binding fluorescence, higher = more signal.
Experiment [15] addresses Follistatin (Homo sapiens) (UniProt P19883). Kind of experiment: FST protein binding to printed compounds – biochemical, small-molecule microarray, 635/667 nm fluorescence, primary screen (AID 1132). The note with it: 635 nm fluorescence, higher = more signal.
The target in experiment [16] is Fibroblast growth factor 2 (Homo sapiens) (UniProt P09038). Kind of experiment: basic fibroblast growth factor binding to printed compounds – biochemical, small-molecule microarray, 635/667 nm fluorescence, primary screen (AID 1133). As to conditions: FGF2, fluorescence 635/667, higher = more signal.
Experiment [17] can be described thus: JC-1 mitochondrial potential readout, lung cancer cells – cell-based, A549, JC-1 fluorescence, basal, 24 h, 100 nL, profiling panel (AID 1138).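 Further: A549 lung adenocarcinoma cells under basal conditions with no added stimulus; test concentration not given here.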 The note with it: higher = more signal.
Experiment [18] has as its system Lefty1. Put plainly: Lefty1 protein binding to printed compounds – biochemical, small-molecule microarray, 635/667 nm fluorescence, primary screen (AID 1139). As to conditions: fluorescence 635/667, higher = more signal.
Experiment [19] deals with wheat germ agglutinin (Triticum aestivum), Alexa647-labelled. Put plainly: Alexa647-WGA lectin binding to printed small molecules – biochemical, small-molecule microarray, 635/667 nm fluorescence, artefact control for SMM control-protein annotation, profiling panel (AID 1140).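 Further: score merges 667 nm feature emission with signal to noise over triplicate slides.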 As to conditions: WGA-A647 binding, 635 nm fluorescence, higher = more signal.
The target in experiment [20] is Luciferin 4-monooxygenase (Photinus pyralis) (UniProt P08659). Kind of experiment: inhibition of purified Photinus pyralis luciferase – biochemical, luminescence, purified enzyme, 2006 set, primary screen (AID 1141).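 Further: cell-free assay with purified firefly luciferase at 100 ng per well in PBS; test concentration not given here.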 The note with it: purified firefly luciferase, SteadyGlo luminescence, 30 min; higher = more signal, called active from +8 up or from −8 down.
Luciferin 4-monooxygenase (Photinus pyralis), sequence (P08659 whole entry, looked up): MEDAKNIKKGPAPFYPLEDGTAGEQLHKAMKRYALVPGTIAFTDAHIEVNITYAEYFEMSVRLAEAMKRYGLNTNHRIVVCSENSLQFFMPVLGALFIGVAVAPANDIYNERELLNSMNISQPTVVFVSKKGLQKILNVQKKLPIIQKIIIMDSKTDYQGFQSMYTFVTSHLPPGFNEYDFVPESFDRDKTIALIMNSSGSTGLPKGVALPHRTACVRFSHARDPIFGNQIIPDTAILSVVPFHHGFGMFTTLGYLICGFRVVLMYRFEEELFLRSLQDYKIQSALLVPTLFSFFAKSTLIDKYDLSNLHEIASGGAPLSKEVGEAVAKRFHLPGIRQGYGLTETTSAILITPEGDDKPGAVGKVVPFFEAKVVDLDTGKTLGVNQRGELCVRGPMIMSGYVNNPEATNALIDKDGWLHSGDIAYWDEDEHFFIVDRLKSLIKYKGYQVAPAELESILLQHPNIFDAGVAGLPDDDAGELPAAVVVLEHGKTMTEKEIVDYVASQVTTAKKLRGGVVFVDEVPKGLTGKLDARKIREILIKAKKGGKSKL

Focal adhesion kinase 1 (Homo sapiens), sequence (Q05397 whole entry, looked up): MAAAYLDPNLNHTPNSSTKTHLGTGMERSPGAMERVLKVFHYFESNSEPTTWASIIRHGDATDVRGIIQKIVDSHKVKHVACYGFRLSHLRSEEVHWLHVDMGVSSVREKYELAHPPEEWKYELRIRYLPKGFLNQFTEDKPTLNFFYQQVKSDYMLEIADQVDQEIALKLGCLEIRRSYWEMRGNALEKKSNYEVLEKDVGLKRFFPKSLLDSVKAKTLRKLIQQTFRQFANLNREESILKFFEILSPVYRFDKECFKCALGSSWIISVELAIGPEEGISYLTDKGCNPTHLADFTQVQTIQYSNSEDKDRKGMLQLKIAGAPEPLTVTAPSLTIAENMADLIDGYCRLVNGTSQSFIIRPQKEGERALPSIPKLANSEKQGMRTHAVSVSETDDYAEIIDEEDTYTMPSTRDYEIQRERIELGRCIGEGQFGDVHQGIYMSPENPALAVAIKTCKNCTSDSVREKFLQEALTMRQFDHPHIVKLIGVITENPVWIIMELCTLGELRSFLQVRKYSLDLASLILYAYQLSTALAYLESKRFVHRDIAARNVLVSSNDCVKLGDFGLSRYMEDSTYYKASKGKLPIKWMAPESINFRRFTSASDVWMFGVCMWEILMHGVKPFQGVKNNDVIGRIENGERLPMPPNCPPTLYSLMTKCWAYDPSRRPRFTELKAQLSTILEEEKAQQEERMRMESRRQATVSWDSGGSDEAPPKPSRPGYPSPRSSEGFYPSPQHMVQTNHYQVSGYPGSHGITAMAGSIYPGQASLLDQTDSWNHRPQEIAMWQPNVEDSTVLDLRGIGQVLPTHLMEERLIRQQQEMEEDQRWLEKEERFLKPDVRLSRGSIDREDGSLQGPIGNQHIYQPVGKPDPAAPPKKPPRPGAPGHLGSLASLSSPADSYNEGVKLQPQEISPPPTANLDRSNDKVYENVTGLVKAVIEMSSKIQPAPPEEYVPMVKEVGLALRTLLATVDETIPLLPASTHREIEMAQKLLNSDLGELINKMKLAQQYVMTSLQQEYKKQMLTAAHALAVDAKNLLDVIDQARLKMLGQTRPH
Follistatin (Homo sapiens), sequence (P19883 whole entry, looked up): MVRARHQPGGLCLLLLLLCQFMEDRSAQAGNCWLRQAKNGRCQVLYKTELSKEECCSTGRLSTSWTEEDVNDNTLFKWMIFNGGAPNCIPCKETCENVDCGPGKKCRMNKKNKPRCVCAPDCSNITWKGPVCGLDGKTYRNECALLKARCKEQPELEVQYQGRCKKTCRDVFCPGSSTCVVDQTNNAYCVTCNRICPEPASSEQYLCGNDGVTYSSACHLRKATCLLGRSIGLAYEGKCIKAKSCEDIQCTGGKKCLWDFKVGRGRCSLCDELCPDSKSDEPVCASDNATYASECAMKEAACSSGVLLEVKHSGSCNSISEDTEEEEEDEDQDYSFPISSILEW
Concanavalin-A (Canavalia ensiformis), sequence (P02866 whole entry, looked up): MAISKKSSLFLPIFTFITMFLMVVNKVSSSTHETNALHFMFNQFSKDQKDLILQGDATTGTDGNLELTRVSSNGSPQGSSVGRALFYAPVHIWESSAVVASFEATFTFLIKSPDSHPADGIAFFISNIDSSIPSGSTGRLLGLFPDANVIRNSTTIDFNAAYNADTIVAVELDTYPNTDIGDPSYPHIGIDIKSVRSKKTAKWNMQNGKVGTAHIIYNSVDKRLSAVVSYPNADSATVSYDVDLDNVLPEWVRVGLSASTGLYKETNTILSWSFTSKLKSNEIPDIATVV
Albumin (Bos taurus), sequence (P02769 whole entry, looked up): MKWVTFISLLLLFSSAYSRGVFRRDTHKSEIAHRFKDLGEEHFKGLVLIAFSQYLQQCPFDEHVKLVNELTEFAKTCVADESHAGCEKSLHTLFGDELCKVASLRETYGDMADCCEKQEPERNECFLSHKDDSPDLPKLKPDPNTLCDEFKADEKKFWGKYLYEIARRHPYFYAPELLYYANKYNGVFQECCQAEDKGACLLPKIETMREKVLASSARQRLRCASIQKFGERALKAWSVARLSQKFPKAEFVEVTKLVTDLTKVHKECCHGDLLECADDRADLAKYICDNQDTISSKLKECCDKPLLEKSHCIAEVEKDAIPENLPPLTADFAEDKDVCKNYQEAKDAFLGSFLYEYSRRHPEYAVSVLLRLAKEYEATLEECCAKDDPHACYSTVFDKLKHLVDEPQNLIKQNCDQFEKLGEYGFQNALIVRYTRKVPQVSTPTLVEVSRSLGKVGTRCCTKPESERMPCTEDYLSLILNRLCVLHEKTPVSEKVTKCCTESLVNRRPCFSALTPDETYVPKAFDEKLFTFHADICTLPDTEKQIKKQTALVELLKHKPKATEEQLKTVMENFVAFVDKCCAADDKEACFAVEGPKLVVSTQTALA
Fibroblast growth factor 2 (Homo sapiens), sequence (P09038 whole entry, looked up): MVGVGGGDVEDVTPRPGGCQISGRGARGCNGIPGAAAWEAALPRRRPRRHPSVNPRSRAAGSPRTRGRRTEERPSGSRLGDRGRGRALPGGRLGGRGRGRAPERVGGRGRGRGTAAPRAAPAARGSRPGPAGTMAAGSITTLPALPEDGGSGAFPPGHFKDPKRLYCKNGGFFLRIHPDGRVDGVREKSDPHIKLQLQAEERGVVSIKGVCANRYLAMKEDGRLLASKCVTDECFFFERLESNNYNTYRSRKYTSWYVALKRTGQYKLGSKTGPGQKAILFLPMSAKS

As to `COCCOC(=O)N1C(=O)[C@@]2(c3cc(C#CC4(O)CCCCCC4)ccc31)[C@H](c1ccc(O)cc1)N1[C@H](c3ccccc3)[C@H](c3ccccc3)OC(=O)[C@H]1[C@@H]2C(=O)N1CCc2cc(OC)c(OC)cc2C1`, the composite z-score was -0.189 in experiment [1]; -0.239 in [3]; -0.197 in experiment [4]; 0.859 in [5]; 0.288 in experiment [6]; 0.347 in experiment [7]. Moreover, the composite z-score is 0.0544 in experiment [8]; -0.861 in experiment [9]; 0.3 in [10]; -0.083 in [11]; -0.183 in [12]; 0.462 in [13]. Besides, the composite z-score in [14] is -1.69; in experiment [15], -0.792; in experiment [16], -0.505; in [18], -0.625; in experiment [19], 0.663. Besides, the composite Z-score in experiment [2] was 0.131 (inactive). The z-score is -0.506 in [17] and 0.503 (inactive) in experiment [20].

Take `COc1ccc([Si](C)(C)[C@H]2[C@H](CC(=O)N3CCC[C@H]3CO)O[C@@]3(C(=O)N(c4ccccc4)c4ccccc43)[C@@H]2C)cc1`: the composite z-score in [1] is 0.723; in experiment [3], -0.191; in [4], -0.185; in experiment [5], 0.655; in experiment [6] it was -0.0779; in [7], 0.0352. In addition, the composite z-score in [8] is -0.126; in experiment [9], 0.515; in experiment [10], 0.493; in experiment [11], 0.318; in experiment [12], 0.0005; in experiment [13] it was 0.223. Also, the composite z-score in [14] is -0.445; in [15] it was 0.813; in experiment [16], 0.441; in experiment [18] it was 0.992; in experiment [19] it was 0.0807. The composite Z-score in experiment [2] is -0.352 (inactive). Moreover, the z-score in experiment [17] is 0.16; in [20], 0.72 (inactive).

Take `[N-]=[N+]=NCc1ccccc1C[C@]1(C(=O)NCCN2CCOCC2)N=C(c2ccc(OCCCO)cc2)O[C@H]1c1ccccc1CN=[N+]=[N-]`: the composite z-score was 0.825 in experiment [1]; 0.399 in [3]; -0.0474 in experiment [4]; 0.337 in experiment [5]; -0.827 in [6]; 0.736 in experiment [7]. Also, the composite z-score in experiment [8] is 1.13; in experiment [9], -0.0255; in [10], 1.05; in experiment [11] it was 1.09; in experiment [12] it was 1.21; in experiment [13], 1.43. Further, the composite z-score in experiment [14] came to 0.99; in experiment [15], 1.11; in experiment [16] it was 0.783; in [18], 0.886; in experiment [19], 0.495. For the same compound, the composite Z-score in experiment [2] is -0.0191 (inactive). Also, the figures for the z-score in [17] and in [20] were 0.963 and 0.203 (inactive), respectively.

For `CO[C@H]1O[C@H](CO)[C@@H](OC(=O)Nc2ccc(C(F)(F)F)cc2)[C@H](OC(=O)Nc2ccccc2)[C@@H]1OC(=O)Nc1ccccc1`, the composite z-score in experiment [1] is 0.533; in experiment [3], 0.217; in experiment [4] it was 0.0405; in experiment [5], 0.527; in experiment [6], 2.31; in [7], -0.0098. The composite z-score in experiment [8] is 1.29; in experiment [9] it was -0.28; in experiment [10], 1.16; in [11], 0.817; in experiment [12] it was 1.18; in [13], 0.132. Besides, the composite z-score is 0.944 in experiment [14]; 1.21 in experiment [15]; 0.21 in experiment [16]; 0.41 in experiment [18]; 0.58 in [19]. Further, in [2], the composite Z-score is 0.291 (inactive). Moreover, the z-score in experiment [17] was -0.191; in experiment [20] it was -0.72 (inactive).

For `CCCCN1CC=CC23O[C@@H]4C=CCCOC(=O)C4[C@H]2C(=O)N(CCCO)[C@@H]3C1=O` (stereo not given in full), the composite z-score was -1.13 in experiment [1]; -0.189 in experiment [3]; -0.155 in experiment [4]; 0.488 in [5]; -0.673 in experiment [6]; -0.469 in experiment [7]. Further, the composite z-score is -0.905 in experiment [8]; -0.304 in experiment [9]; -1.59 in [10]; -1.31 in experiment [11]; -1.79 in experiment [12]; -0.274 in [13]. The composite z-score was -1.42 in experiment [14]; 0.274 in experiment [15]; -0.469 in experiment [16]; -0.439 in [18]; -1.45 in experiment [19]. In [2], the composite Z-score is -0.941 (inactive). Moreover, the z-score in experiment [17] is -1.13; in experiment [20], -0.11 (inactive).

In the case of `[N-]=[N+]=NCc1ccccc1[C@H]1OC(c2ccc(OCCCO)cc2)=N[C@@]1(Cc1ccccc1)C(=O)NCC(O)CO` (stereo not given in full), the composite z-score in experiment [1] was 0.691; in experiment [3] it was 0.506; in [4] it was -0.0013; in experiment [5], 0.76; in experiment [6], 3.42; in experiment [7], 0.941. Moreover, the composite z-score is 0.966 in experiment [8]; -0.609 in [9]; -0.0213 in experiment [10]; 1.86 in experiment [11]; 1.25 in experiment [12]; 1.08 in [13]. Also, the composite z-score in experiment [14] was 0.726; in experiment [15] it was 0.474; in experiment [16] it was -0.0723; in experiment [18] it was -0.994; in experiment [19], 0.486. The composite Z-score in experiment [2] is 0.0638 (inactive). For the same compound, the z-score in experiment [17] is 1.2; in [20], 0.142 (inactive).
